Among the data in PubChem BioAssay (Tox21) are Potency and outcome values, retold here.

Test [1] can be described thus: qHTS assay for small molecule agonists of the p53 signaling pathway (AID 651631; calls by dose curve; also: nearly all actives have a fitted effect of over 15% in size; also: potency is read from the fitted curve at half-maximal effect). The gist of the method:
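Readout was fluorescence from the LiveBLAzer FRET substrate, applied for 2 h at room temperature after 16 h compound exposure at 37 °C. Cells were the p53RE-bla HCT-116 line, with beta-lactamase driven by p53 response elements.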
On the technique in general: Quantitative high-throughput screening tests each substance at several concentrations.

Test [2] in a line: qHTS assay for small molecules that induce genotoxicity in human embryonic kidney cells expressing luciferase-tagged ATAD5 (AID 651632). Also: nearly all actives have a fitted effect of over 15% in size. The gist of the method: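 HEK293T cells carrying a luciferase reporter tagged to ATAD5 were exposed to compound or DMSO vehicle for 16 hr at 37C, 5% CO2. Amplite was added, and after 30 min at room temperature luciferase activity was read as a marker of ATAD5 induction.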

Test [3] can be described thus: qHTS assay for small molecules that induce genotoxicity in human embryonic kidney cells expressing luciferase-tagged ATAD5 - cell viability (AID 651634; calls by dose curve; also: nearly all actives have a fitted effect of over 25% in size). The gist of the method: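 HEK293T cells expressing luciferase-tagged ATAD5 were exposed to compound or DMSO for 15.5 hr at 37C, 5% CO2. Viability was then read as live-cell protease activity by CellTiter-Fluor fluorescence after 30 min at 37C.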

Test [4] is described as follows: qHTS assay for small molecule disruptors of the mitochondrial membrane potential - cell viability (AID 720634; calls by dose curve;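 also: human HepG2 liver cancer cells; series mostly up to about 83 µM; nearly all actives have a fitted effect of over 20% in size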). The essentials:
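HepG2 cells seeded overnight at 37 C, then exposed to compound or DMSO for 1 hr at 37 C, 5% CO2. m-MPI dye added, then CellTiter-Glo for 30 min at room temperature; viability read as ATP luminescence.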

Test [5] in a line: qHTS assay for small molecule disruptors of the mitochondrial membrane potential (AID 720635). Also: potency is read from the fitted curve at half-maximal effect. The gist of the method: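 HepG2 cells (2,000/well) attached overnight at 37C, then took compound for 1 hr at 37C, 5% CO2. Mito-MPS dye was added for 30 min; fluorescence was read at 490/535 nm (monomers) and 540/590 nm (aggregates).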
Test [6] can be described thus: qHTS assay to test for compound auto fluorescence at 590 nm (red) in HepG2 cells (AID 720674). The gist of the method: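 Rose Bengal sodium served as the red fluorophore standard. HepG2 monolayers (overnight attachment, MEM with 10% FBS) were exposed to test compounds for 1 hr at 37 C and read at Ex 540/Em 590 nm.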
A short description of test [7]: qHTS assay to test for compound auto fluorescence at 535 nm (green) in HepG2 cells (AID 720675).
Test [8] can be described thus: qHTS assay to test for compound auto fluorescence at 460 nm (blue) in HEK293 cells (AID 720678). The essentials:
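Auto fluorescence in the blue band was quantified as triamterene equivalency. HEK293 cells were seeded at 2,000/well, dosed after a 4-5 hr attachment, and kept overnight at 37C before the 405/460 nm reading.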

Test [9] in a line: qHTS assay to test for compound auto fluorescence at 590 nm (red) in HEK293 cells (AID 720679). The essentials: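 Autofluorescence equivalency to Rose Bengal sodium, 540/590nm, in HEK293 cells exposed overnight to 23 nL compound per well.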
The nature of test [10]: qHTS assay to test for compound auto fluorescence at 535 nm (green) in HEK293 cells (AID 720680).
A short description of test [11]: qHTS assay to test for compound auto fluorescence at 460 nm (blue) in HEK293 cell free culture (AID 720681). The gist of the method: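 Test compounds were pinned into cell-free culture medium (DMEM with 10% FBS) and fluorescence was read directly at Ex/Em 405/460 nm. Signals were expressed as fluorescence equivalents of triamterene, with DMSO vehicle as control.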

Test [12] is described as follows: qHTS assay to test for compound auto fluorescence at 590 nm (red) in HEK293 cell free culture (AID 720683). The essentials: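 Tox21 10K library compounds were pinned into cell-free DMEM with 10% FBS and fluorescence was read at excitation 540 nm. Activity is expressed as Rose Bengal sodium equivalency.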
The nature of test [13]: qHTS assay to test for compound auto fluorescence at 590 nm (red) in HepG2 cell free culture (AID 720684). The gist of the method:
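Measured in medium alone (MEM containing 10% FBS) following pintool addition of compound; emission at 590 nm with 540 nm excitation, referenced to Rose Bengal sodium.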

Test [14] can be described thus: qHTS assay to test for compound auto fluorescence at 460 nm (blue) in HepG2 cell free culture (AID 720685). The gist of the method: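 Compound (23 nL) or DMSO pinned into cell-free MEM with 10% FBS; blue fluorescence read at 405/460 nm excitation/emission, expressed as auto-fluorescence equivalency to triamterene.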
A short description of test [15]: qHTS assay to test for compound auto fluorescence at 535 nm (green) in HepG2 cell free culture (AID 720686).
The nature of test [16]: qHTS assay to test for compound auto fluorescence at 460 nm (blue) in HepG2 cells (AID 720687). The essentials: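 Cells (2,000/well in MEM with 10% FBS) attached overnight at 37 C, then were exposed to compound or DMSO for 1 hr at 37 C, 5% CO2. Fluorescence read at Ex/Em 405/460 nm, expressed as triamterene-equivalent signal.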
For test [17], the target named is Glucocorticoid receptor (Homo sapiens) (UniProt P04150). Kind of test: qHTS assay to identify small molecule agonists of the glucocorticoid receptor (GR) signaling pathway (AID 720691; active = well fitted activation curve with a large enough effect in the signal ratio in the repeat runs, not every such curve was filed as active; the % refers to the signal ratio). The essentials:
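GR-bla HeLa cells (beta-lactamase reporter under glucocorticoid response element) were plated 4 h at 37 C/5% CO2, given compounds in DMSO, and incubated 18 h at 37 C. LiveBLAzer B/G FRET substrate was added for 2 h at room temperature, then fluorescence intensity read.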

The nature of test [18]: qHTS assay for small molecule agonists of the p53 signaling pathway - cell viability (AID 651633; calls by dose curve; also: series mostly up to about 83 µM; nearly all actives have a fitted effect of over 30% in size). The gist of the method: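 p53RE-bla cells, seeded at 4,000 per well and rested 5 h at 37 C/5% CO2, received compounds in DMSO for 16 h at 37 C. CellTiter-Glo was then added, and luminescence was read after 30 min at room temperature to gauge cytotoxicity.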
For test [19], the target named is Glucocorticoid receptor (Homo sapiens) (UniProt P04150). The test is described as follows: qHTS assay to identify small molecule antagonists of the glucocorticoid receptor (GR) signaling pathway (AID 720692; active = well fitted inhibition curve with a large enough effect in the signal ratio in the repeat runs, not every such curve was filed as active; the % refers to the signal ratio). The gist of the method:
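GR-bla HeLa cells (beta-lactamase reporter under glucocorticoid response element) were pre-plated 4 h at 37 C, treated with compounds plus 5 nM dexamethasone (final) for 18 h, then read by LiveBLAzer B/G FRET fluorescence after 2 h.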

The nature of test [20]: qHTS assay to test for compound auto fluorescence at 535 nm (green) in HEK293 cell free culture (AID 720682). The gist of the method: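 Compounds were pin-transferred into cell-free DMEM with 10% FBS, and green fluorescence was read at excitation 485 nm and emission 535 nm. Intensities were expressed as fluorescein-equivalent values.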

Each structure is given as a SMILES string. Unmarked numbers belong to inactive results. Inconclusive results are not listed. The source made the active and inactive calls. Unless noted, calls follow the shape of the dose curve; as a rule, active = well fitted curve in the direction sought with a large enough effect in the repeat runs; inconclusive = weak or mixed curves; inactive = no such curve, though single readings can be large; an effect the other way counts as inactive or inconclusive.

Chain of Glucocorticoid receptor (Homo sapiens) (P04150 whole entry, looked up): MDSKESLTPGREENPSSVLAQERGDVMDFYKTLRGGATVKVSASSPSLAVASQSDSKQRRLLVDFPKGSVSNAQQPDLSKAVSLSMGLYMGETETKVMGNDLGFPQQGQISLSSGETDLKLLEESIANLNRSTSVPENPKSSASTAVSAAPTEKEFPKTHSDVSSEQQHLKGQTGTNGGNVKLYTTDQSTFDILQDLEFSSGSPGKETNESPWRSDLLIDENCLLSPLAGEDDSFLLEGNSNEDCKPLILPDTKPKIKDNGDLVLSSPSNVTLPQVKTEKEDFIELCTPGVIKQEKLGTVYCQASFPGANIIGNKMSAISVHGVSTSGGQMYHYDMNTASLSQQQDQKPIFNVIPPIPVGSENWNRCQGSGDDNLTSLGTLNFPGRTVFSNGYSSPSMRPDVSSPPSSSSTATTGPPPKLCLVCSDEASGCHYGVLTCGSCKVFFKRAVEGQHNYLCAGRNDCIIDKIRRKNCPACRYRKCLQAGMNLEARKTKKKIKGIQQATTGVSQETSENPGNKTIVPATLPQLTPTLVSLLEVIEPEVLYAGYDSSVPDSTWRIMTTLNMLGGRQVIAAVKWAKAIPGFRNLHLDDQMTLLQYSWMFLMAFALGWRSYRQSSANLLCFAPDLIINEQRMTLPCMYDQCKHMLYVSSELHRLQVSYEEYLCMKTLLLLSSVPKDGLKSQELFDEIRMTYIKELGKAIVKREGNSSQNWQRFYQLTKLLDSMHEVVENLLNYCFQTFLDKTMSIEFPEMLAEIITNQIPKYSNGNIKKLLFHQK

Regarding `CCO[Si](CC(C)C)(OCC)OCC`, the Potency result in [1], in test [2] and in test [17] was “inactive” each time. The compound was classed as inactive in test [3], in [4], in [6], in [7], in test [8] and in test [9]. The call in test [10], in test [11], in test [12], in test [13], in test [14] and in [15] was inactive. Also, in test [16], the outcome was inactive. Also, the Potency in test [5] is 27.3 µM (active).
As for `CCc1ncc(C)[nH]1`, the Potency result in test [1], in test [2] and in [17] was “inactive” each time. For the same compound, the outcome in test [18], in test [3], in [4], in [6], in [7] and in test [8] was inactive. For the same compound, the call in [9], in [10], in test [11], in [12], in [13] and in [14] was inactive. Besides, the outcome in test [15], in test [16] and in test [19] was inactive.
As to `CC(C)=CCC/C(C)=C\C#N`, the Potency entry in [1], in [2] and in test [17] was “inactive” each time. The outcome in test [3], in test [4], in test [6], in test [7], in test [8] and in test [9] was inactive. Further, the compound was called inactive in test [10], in test [11], in [20], in [12], in test [13] and in [14]. For the same compound, the outcome in test [15] and in test [16] was inactive.
In the case of `CCCCCCCCCCCC(C)=O`, the Potency entry in test [1], in [2], in test [5] and in [17] was “inactive” each time. Moreover, the call in test [3], in [4], in test [6], in test [7], in [8] and in test [9] was inactive. The compound was called inactive in test [10], in test [11], in test [20], in [12], in test [13] and in test [15]. Further, the outcome in test [16] and in test [19] was inactive.
Consider `CC(CN1CC(=O)NC(=O)C1)N1CC(=O)NC(=O)C1` (configuration not stated), for which, in [1], the Potency is 11.9 µM (active). Besides, the Potency result in test [2] and in [5] was “inactive” in each case. Further, the compound was classed as inactive in test [3], in [4], in [6], in test [7], in test [8] and in [9]. The compound was classed as inactive in test [10], in test [11], in test [20], in [12], in test [13] and in test [14]. Besides, the call in test [15] and in test [16] was inactive.
As to `COC(=O)c1ccccc1Cl`, the Potency result in test [1], in [2] and in test [17] was “inactive” in each case. For the same compound, the compound was classed as inactive in [3], in test [4], in [6], in test [7], in test [8] and in test [9]. The outcome in test [10], in [11], in test [20], in [12], in test [13] and in [14] was inactive. Also, the outcome in test [15], in test [16] and in [19] was inactive.
On to `CCC(C)(C)C`, for which the Potency result in test [1], in test [2] and in test [17] was “inactive” each time. The call in test [18], in test [3], in test [4], in [6], in test [7] and in test [8] was inactive. Besides, the outcome in [9], in [10], in test [11], in test [12], in test [13] and in [14] was inactive. Besides, the compound was called inactive in test [15] and in test [16].
